Assay [1] is described as follows: Human pregnane X receptor (PXR) small molecule agonists, qHTS cell viability counter screen (AID 1346977). Note: nearly all actives have a fitted effect of over 50% in size. Note: potency is the fitted concentration of half-maximal effect. In short, it runs like this: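 HepG2 cells stably carrying the PXR-Luc reporter are cultured with 5% charcoal-stripped FBS and treated with compounds for 24hr. CellTiter-Fluor is added at 23hr and fluorescence is read after 1hr.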
(In qHTS, concentration-response curves come from the screen itself.)

A short description of assay [2]: Caspase-3/7 induction in HepG2 cells by small molecules, qHTS assay (AID 1346978). Note: nearly all actives have a fitted effect of over 15% in size. Note: potency is the fitted concentration of half-maximal effect. An outline of the steps:
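Wild-type HepG2 cells, 2,000/well, settled 5 hr at 37 C and 5% CO2, then compound-treated for 17 hr; caspase-3/7 activity read by luminescent Caspase-Glo 3/7 after 30 min at room temperature.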

A short description of assay [3]: Caspase-3/7 induction in CHO-K1 cells by small molecules, qHTS cell viability counter screen (AID 1346979). Note: nearly all actives have a fitted effect of over 35% in size. Note: potency is the fitted concentration of half-maximal effect. In short, it runs like this: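 Seeding: 1,500 CHO-K1 cells/well. Rest: 5hr, 37C. Treatment: compounds in DMSO, 16hr. Read: CellTiter-Fluor, 1hr, fluorescence.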
Assay [4] in a line: Caspase-3/7 induction in CHO-K1 cells by small molecules, qHTS assay (AID 1346980). Note: nearly all actives have a fitted effect of over 15% in size. In short, it runs like this:
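Wild-type CHO-K1 cells exposed to compounds for 17hr at 37 C, 5% CO2. Caspase-3/7 activity then measured by Caspase-Glo 3/7 luminescence after 30min at room temperature.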

Assay [5] addresses Nuclear receptor subfamily 1 group I member 2 (Homo sapiens) (UniProt O75469). As to the kind of experiment: Human pregnane X receptor (PXR) small molecule agonists, qHTS assay (AID 1346982). Note: nearly all actives have a fitted effect of over 35% in size. Note: potency is the fitted concentration of half-maximal effect. An outline of the steps: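 Agonist mode qHTS: PXR-Luc HepG2 cells plated 5 hr before DMSO-dissolved compounds were pinned in, cultured 24 hr at 37 C, 5% CO2; ONE-Glo luminescence readout.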

The target in assay [6] is Acetylcholinesterase (Homo sapiens) (UniProt P22303). As to the kind of experiment: Acetylcholinesterase (AChE) small molecule antagonists: colormetric cell-based qHTS assay (AID 1347395; calls by dose curve; note: nearly all actives have a fitted effect of over 30% in size; note: potency is the fitted concentration of half-maximal effect). In short, it runs like this: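 Quantitative HTS in attached SH-SY5Y cells: 30 min compound exposure, then 90 min with acetylthiocholine and DTNB at 37 C; colour from thiocholine reports AChE activity.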
Sequence of Acetylcholinesterase (Homo sapiens) (P22303 whole entry, looked up): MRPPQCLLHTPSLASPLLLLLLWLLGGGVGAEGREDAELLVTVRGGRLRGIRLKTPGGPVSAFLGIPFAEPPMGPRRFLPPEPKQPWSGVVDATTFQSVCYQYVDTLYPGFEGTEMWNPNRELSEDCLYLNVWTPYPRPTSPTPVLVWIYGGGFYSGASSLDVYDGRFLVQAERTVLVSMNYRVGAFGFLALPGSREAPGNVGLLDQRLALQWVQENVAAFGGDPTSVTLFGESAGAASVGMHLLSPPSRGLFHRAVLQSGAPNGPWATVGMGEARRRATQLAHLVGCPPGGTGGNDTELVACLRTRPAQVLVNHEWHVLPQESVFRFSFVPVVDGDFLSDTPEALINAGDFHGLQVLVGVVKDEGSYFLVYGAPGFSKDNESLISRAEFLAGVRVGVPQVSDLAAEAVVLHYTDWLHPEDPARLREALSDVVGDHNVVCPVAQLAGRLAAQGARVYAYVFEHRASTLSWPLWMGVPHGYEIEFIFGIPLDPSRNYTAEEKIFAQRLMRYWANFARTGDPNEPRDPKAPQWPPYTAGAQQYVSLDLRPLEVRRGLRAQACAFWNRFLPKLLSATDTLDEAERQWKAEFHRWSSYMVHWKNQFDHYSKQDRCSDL

For assay [7] the target is unchanged. Briefly: Acetylcholinesterase (AChE) small molecule antagonists: enzyme-based qHTS assay (AID 1347397; calls by dose curve; note: nearly all actives have a fitted effect of over 55% in size). The note with it: Potency: AChE enzyme activity inhibition. An outline of the steps:
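Recombinant human AChE (50 mU/mL) preincubated with compound 30 min at room temperature; acetylthiocholine plus DTNB then added, and thiocholine formation read colorimetrically after 10 min at room temperature. DMSO served as vehicle control.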

Assay [8] has the same target. As to the kind of experiment: Acetylcholinesterase (AChE) small molecule antagonists: fluorescence cell-based qHTS assay (AID 1347398; calls by dose curve; note: nearly all actives have a fitted effect of over 50% in size; note: potency is the fitted concentration of half-maximal effect). To be noted: Potency: AChE activity. In short, it runs like this:
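SH-SY5Y cells (2000/well), attached overnight, incubated with compound 30 min at 37 C. Acetylthiocholine plus Thiolite Green then added for 40 min at room temperature. Thiocholine fluorescence (Ex/Em 490/520 nm) reports cellular AChE activity.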

For assay [9] the target is unchanged. As to the kind of experiment: Acetylcholinesterase (AChE) small molecule antagonists: enzyme-based qHTS assay with human liver microsomes (AID 1347399; calls by dose curve; note: nearly all actives have a fitted effect of over 60% in size). The note with it: Potency: qHTS inhibition. An outline of the steps: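 Recombinant human AChE (50 mU/mL in the enzyme mix) and human liver microsomes (0.25 mg/mL final) were preincubated with compound and NADPH (0.25 mg/mL final) for 30 min at 37 C. Acetylthiocholine/DTNB was then added; thiocholine was read colorimetrically after 10 min at room temperature.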

Assay [10] deals with Cytochrome P450 2D6 (Homo sapiens) (UniProt P10635). Briefly: Cytochrome P450 Family 2 Subfamily D Member 6 (CYP2D6) small molecule antagonists: luciferase reporter qHTS assay (AID 1671196). Note: nearly all actives have a fitted effect of over 50% in size. Note: potency is the fitted concentration of half-maximal effect. An outline of the steps: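 P450-Glo format: CYP2D6 converts a proluciferin substrate to luciferin in an NADPH-driven reaction lasting 1 h at room temperature. Light output, proportional to CYP2D6 activity, reflects interference by test chemicals.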
Sequence of Cytochrome P450 2D6 (Homo sapiens) (P10635 whole entry, looked up): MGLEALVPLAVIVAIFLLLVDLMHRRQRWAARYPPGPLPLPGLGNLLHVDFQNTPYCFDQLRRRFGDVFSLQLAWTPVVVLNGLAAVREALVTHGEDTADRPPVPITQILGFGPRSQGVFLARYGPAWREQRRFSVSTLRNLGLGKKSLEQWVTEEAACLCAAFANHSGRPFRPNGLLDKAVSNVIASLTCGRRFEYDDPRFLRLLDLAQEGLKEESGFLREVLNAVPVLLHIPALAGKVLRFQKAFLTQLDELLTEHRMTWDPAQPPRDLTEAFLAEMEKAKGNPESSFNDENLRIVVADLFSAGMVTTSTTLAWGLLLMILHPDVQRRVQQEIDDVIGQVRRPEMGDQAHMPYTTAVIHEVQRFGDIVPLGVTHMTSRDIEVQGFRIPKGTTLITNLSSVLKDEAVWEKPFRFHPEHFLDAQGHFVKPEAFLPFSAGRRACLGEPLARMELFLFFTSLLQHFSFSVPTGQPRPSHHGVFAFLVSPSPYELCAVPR
In general terms: In a reporter assay the amount or activity of a reporter protein is the signal.

The target in assay [11] is Cytochrome P450 2C19 (Homo sapiens) (UniProt P33261). As to the kind of experiment: Cytochrome P450 Family 2 Subfamily C Member 19 (CYP2C19) small molecule antagonists: luciferase reporter qHTS assay (AID 1671197). Note: nearly all actives have a fitted effect of over 65% in size. Note: potency is the fitted concentration of half-maximal effect. In short, it runs like this:
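Light output is proportional to CYP2C19 activity: proluciferin substrate is converted to luciferin, then detected by a luciferin detection reagent that also stops the 1 h, 37C NADPH-driven reaction. Ketoconazole serves as positive control.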

For assay [12], the target named is Cytochrome P450 2C9 (Homo sapiens) (UniProt P11712). As to the kind of experiment: Cytochrome P450 Family 2 Subfamily C Member 9 (CYP2C9) small molecule antagonists: luciferase reporter qHTS assay (AID 1671198). Note: nearly all actives have a fitted effect of over 50% in size. Note: potency is the fitted concentration of half-maximal effect. An outline of the steps: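 P450-Glo proluciferin substrate with CYP2C9 enzyme; 10 min RT preincubation, then NADPH regeneration 1 h at 37C; luciferin detection reagent 20 min RT, luminescence in relative luminescence units.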
Sequence of Cytochrome P450 2C9 (Homo sapiens) (P11712 whole entry, looked up): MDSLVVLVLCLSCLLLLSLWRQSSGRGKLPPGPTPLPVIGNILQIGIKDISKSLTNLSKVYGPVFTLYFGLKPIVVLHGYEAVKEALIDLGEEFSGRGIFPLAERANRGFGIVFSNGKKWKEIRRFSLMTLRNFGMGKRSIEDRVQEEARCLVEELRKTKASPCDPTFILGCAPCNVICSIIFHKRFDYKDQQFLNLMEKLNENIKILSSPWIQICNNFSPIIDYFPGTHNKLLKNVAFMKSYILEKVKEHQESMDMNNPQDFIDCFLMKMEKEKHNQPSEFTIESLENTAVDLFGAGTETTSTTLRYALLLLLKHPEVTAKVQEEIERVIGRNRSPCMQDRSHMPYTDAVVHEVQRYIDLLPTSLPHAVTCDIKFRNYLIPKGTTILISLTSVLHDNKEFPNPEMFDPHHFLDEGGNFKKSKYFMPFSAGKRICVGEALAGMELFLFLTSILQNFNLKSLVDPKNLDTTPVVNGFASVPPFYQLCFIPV

Assay [13] deals with Cytochrome P450 3A4 (Homo sapiens) (UniProt P08684). Briefly: Cytochrome P450 Family 3 Subfamily A Member 4 (CYP3A4) small molecule antagonists: luciferase reporter qHTS assay (AID 1671201). Note: nearly all actives have a fitted effect of over 50% in size. Note: potency is the fitted concentration of half-maximal effect. An outline of the steps:
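Enzyme and proluciferin substrate are mixed with test chemicals for 10 min, then NADPH regeneration system drives turnover for 1 h at room temperature. A detection reagent halts the reaction; luminescence after 20 min gives relative activity.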

Assay [14] can be described thus: Caspase-3/7 induction in HepG2 cells by small molecules, qHTS cell viability counter screen (AID 1346981). Note: nearly all actives have a fitted effect of over 30% in size. Note: potency is the fitted concentration of half-maximal effect. An outline of the steps:
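Steps: seed 2,000 HepG2 cells per well; incubate 5 hr at 37 C; pin-add compounds in DMSO; incubate 16 hr; add CellTiter-Fluor; after 1 hr at 37 C and 5% CO2, read fluorescence.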

The target in assay [15] is Voltage-gated inwardly rectifying potassium channel KCNH2 (Homo sapiens) (UniProt Q12809). As to the kind of experiment: Human Ether-a-go-go-Related Gene (hERG) channel small molecule antagonists: fluorescence cell-based qHTS assay (AID 1671200). Note: nearly all actives have a fitted effect of over 50% in size. Note: potency is the fitted concentration of half-maximal effect. An outline of the steps: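 First, 1000 cells per well are seeded and cultured overnight at 37 C. Next, FluxOR II dye is loaded for 1 h at room temperature, protected from light. After 10 more minutes, stimulus is added and fluorescence is read.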
Sequence of Voltage-gated inwardly rectifying potassium channel KCNH2 (Homo sapiens) (Q12809 whole entry, looked up): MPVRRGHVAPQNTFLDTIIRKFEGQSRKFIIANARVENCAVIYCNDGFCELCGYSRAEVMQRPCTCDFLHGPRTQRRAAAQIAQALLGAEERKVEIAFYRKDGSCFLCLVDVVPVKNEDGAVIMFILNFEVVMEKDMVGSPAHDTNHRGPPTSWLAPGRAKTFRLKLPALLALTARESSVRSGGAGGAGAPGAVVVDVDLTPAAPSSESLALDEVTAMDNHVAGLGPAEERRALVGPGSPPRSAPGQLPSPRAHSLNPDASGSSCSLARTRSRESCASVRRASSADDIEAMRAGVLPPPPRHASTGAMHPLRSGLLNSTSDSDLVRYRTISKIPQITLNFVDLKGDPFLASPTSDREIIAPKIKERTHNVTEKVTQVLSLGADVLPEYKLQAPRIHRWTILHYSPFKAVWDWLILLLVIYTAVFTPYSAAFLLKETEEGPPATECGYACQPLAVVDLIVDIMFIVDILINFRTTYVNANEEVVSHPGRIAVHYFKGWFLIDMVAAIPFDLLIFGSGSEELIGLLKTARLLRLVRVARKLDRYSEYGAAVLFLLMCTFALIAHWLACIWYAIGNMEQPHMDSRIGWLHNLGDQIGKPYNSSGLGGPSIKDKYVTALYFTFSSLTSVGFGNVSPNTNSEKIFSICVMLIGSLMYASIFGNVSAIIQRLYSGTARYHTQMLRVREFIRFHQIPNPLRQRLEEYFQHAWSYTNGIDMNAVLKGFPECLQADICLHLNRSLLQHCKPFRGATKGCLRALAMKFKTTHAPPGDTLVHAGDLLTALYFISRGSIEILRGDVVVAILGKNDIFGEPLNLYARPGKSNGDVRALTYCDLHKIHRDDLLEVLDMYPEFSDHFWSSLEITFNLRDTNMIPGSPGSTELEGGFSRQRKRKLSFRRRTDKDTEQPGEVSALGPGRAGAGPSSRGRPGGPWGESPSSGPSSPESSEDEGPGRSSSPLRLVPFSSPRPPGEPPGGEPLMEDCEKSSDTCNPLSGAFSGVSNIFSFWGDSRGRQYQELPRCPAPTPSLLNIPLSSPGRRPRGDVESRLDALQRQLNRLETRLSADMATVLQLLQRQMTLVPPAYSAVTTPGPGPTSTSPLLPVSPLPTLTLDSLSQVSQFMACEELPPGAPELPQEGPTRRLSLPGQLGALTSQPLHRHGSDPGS
In general terms: The hERG channel carries a current that helps repolarise heart muscle cells.

Assay [16] deals with Cytochrome P450 1A2 (Homo sapiens) (UniProt P05177). As to the kind of experiment: Cytochrome P450 Family 1 Subfamily A Member 2 (CYP1A2) small molecule antagonists: luciferase reporter qHTS assay (AID 1671199). Note: nearly all actives have a fitted effect of over 50% in size. Note: potency is the fitted concentration of half-maximal effect. In short, it runs like this:
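Inhibition of CYP1A2 conversion of proluciferin to luciferin, detected by luminescence. Reaction run 1 h at room temperature with NADPH regeneration after brief compound preincubation.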

In assay [17] the target is Nuclear receptor subfamily 1 group I member 2 (Rattus norvegicus) (UniProt Q9R1A7). As to the kind of experiment: Rat pregnane X receptor (rPXR) activation by small molecules, qHTS assay (AID 1346983). Note: nearly all actives have a fitted effect of over 20% in size. The note with it: rPXR luciferase reporter cells, One-Glo luminescence, 24 h; max activation: stronger effect = higher value. In short, it runs like this:
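Cell-based rPXR activation assay: rPXR cells, 2,000 per well, rested 5hr at 37 C, then exposed to compounds in DMSO for 24 hr at 37 C. Luciferase activity read by One-Glo luminescence after 30 min at room temperature.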

Assay [18] addresses Nuclear receptor subfamily 1 group I member 2 (Homo sapiens) (UniProt O75469). Briefly: CYP3A4 induction through human pregnane X receptor (PXR) by small molecules, qHTS assay (AID 1346984). Note: nearly all actives have a fitted effect of over 40% in size. An outline of the steps: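 Steps: seed DPX-2 cells, 5 hr at 37C; pin-transfer compounds; 24 hr at 37C; add Luciferin-IPA (3uM final), 3 hr at 37C; add One-Glo, 30 min RT; read luminescence.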

The values that follow come from PubChem BioAssay (Tox21).

“And” between values parts separate entries of the source, which are not always exact repeats. Identical values can stand only once. Results filed as inconclusive are left out. The source holds several records for some structures; these can differ, active in one and inactive in another. The source made the active and inactive calls. Unless noted, calls come from the whole dose curve; as a rule, active = well fitted curve in the direction sought with a large enough effect in the repeat runs; inconclusive = weak or mixed curves; inactive = no such curve, though single readings can be large; an effect the other way counts as inactive or inconclusive.
% is set by controls: 0 for no effect and ±100 for the full control effect.

Sequence of Nuclear receptor subfamily 1 group I member 2 (Homo sapiens) (O75469 whole entry, looked up): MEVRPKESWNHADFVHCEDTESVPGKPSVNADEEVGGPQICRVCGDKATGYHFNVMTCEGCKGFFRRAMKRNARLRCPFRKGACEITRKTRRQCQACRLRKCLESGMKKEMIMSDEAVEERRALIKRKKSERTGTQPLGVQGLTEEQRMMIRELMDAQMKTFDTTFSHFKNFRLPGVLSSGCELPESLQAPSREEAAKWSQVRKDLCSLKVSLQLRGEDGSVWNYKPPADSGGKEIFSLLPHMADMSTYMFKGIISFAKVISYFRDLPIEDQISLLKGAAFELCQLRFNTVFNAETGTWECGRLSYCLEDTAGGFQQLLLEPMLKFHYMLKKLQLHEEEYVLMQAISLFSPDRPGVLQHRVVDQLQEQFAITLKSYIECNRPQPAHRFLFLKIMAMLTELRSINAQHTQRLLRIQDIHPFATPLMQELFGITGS
Sequence of Cytochrome P450 1A2 (Homo sapiens) (P05177 whole entry, looked up): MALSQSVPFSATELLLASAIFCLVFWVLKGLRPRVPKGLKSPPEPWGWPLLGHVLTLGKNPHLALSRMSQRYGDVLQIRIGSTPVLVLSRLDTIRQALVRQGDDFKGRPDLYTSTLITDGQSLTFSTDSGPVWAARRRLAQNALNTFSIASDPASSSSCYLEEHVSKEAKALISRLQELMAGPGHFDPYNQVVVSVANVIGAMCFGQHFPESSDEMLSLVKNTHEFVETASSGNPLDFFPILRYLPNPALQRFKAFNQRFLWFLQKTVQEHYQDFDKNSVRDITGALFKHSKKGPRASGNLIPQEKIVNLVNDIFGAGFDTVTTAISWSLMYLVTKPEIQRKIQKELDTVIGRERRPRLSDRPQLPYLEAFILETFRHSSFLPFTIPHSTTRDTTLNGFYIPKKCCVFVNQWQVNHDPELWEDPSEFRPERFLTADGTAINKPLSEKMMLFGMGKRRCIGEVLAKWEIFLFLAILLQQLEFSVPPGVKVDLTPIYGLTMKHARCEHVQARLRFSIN
Sequence of Cytochrome P450 2C19 (Homo sapiens) (P33261 whole entry, looked up): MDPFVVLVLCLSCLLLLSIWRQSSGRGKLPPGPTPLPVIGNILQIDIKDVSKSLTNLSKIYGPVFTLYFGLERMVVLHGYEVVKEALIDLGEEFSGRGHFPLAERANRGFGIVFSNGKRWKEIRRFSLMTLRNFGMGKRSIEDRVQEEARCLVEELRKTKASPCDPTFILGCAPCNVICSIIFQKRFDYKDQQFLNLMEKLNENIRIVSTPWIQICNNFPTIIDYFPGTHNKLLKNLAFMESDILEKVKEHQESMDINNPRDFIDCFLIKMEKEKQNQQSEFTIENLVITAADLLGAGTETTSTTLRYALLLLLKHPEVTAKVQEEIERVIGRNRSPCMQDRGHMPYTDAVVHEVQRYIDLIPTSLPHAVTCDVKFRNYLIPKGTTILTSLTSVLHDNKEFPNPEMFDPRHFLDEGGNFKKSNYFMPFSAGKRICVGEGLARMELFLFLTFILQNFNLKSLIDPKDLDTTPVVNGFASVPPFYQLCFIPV
Sequence of Cytochrome P450 3A4 (Homo sapiens) (P08684 whole entry, looked up): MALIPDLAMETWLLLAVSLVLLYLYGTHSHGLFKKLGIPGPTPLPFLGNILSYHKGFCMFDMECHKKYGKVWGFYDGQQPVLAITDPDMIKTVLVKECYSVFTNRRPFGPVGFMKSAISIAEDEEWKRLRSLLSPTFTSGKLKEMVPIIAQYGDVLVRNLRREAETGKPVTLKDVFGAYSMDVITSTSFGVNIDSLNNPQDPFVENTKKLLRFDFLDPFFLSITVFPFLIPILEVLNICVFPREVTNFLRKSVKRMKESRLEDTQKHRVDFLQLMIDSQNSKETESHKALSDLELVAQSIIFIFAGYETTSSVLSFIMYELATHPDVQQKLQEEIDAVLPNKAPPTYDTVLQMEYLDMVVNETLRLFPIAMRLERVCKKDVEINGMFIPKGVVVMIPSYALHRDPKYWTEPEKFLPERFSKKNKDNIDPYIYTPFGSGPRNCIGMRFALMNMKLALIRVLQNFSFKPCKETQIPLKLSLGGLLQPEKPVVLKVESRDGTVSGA

`CC[N+]1(CC)CCC(OC(=O)C(O)(c2ccccc2)c2ccccc2)C1` (stereo not drawn): the Potency entry in assay [1], in assay [2], in assay [3], in [4], in [5] and in assay [6] was “inactive” throughout. Further, the Potency entry in [7], in assay [8], in assay [9], in [11], in assay [12] and in assay [13] was “inactive” each time. Further, in assay [10], the Potency was 8.71 µM (active).
As for `CC(=O)[O-].CC(=O)[O-].[Co+2]`, the Potency entry in [1], in assay [2], in assay [3], in [4], in assay [14] and in assay [15] was “inactive” each time.
As for `CNN`, the Potency result in [1], in [2], in [3], in [4], in [14] and in assay [6] was “inactive” each time. Moreover, the Potency result in assay [7], in [8], in assay [9], in [11], in [12] and in assay [16] was “inactive” each time. In addition, the Potency result in [15] and in [13] was “inactive” in each case.
`CC(Cl)CCl` (stereo not drawn): the Potency result in [1], in assay [2], in assay [3], in assay [4], in assay [14] and in assay [5] was “inactive” in each case. For the same molecule, the Potency entry in assay [7], in assay [8], in [9], in assay [10], in assay [12] and in assay [16] was “inactive” in each case. Moreover, the Potency entry in [15] and in [13] was “inactive” throughout. Also, the Potency in [11] is 70.8 µM (active).
`O=C(NC(=O)c1c(F)cccc1F)Nc1ccc(Oc2ccc(C(F)(F)F)cc2Cl)cc1F`: the Potency result in assay [1], in assay [2], in assay [4], in assay [6], in assay [7] and in assay [8] was “inactive” in each case. Further, the Potency entry in assay [9], in assay [10], in [11], in assay [16] and in [13] was “inactive” each time. Besides, the Potency in assay [3] is 61.1 µM (active); in assay [5], 19.3 µM (active); in [12], 25.2 µM (active).
Regarding `Cc1ccc([N+](=O)[O-])[c]2c1[O][Hg]2`, the Potency in assay [1] is 6.68 µM (active); in assay [3], 1.68 µM (active); in [14], 21.1 µM (active); in assay [5] it was 0.668 µM (active); in assay [10], 0.871 µM (active); in assay [11] it was 2.19 µM (active). The Potency in assay [12] is 0.871 µM (active); in [16] it was 3.23 µM (active); in [15], 6.01 µM (active); in assay [13], 7.76 µM (active). Besides, the Potency result in assay [2], in assay [4], in assay [6], in assay [8] and in assay [9] was “inactive” in each case.
Turning to `Cc1cnc2c(C(=O)O)c(Cl)ccc2c1`, the Potency entry in [1], in [2], in [3], in assay [4], in assay [5] and in assay [6] was “inactive” throughout. In addition, the Potency entry in assay [7], in [8], in assay [9], in assay [10], in [11] and in assay [12] was “inactive” in each case. The Potency entry in assay [15] and in assay [13] was “inactive” each time.
On to `CN(C)C(=S)SSC(=S)N(C)C`, for which the Potency in [1] is 447 nM (active) and 486 nM (active) and 422 nM (active); in [2], 851 nM (active) and 864 nM (active) and 668 nM (active); in [3], 240 nM (active) and 344 nM (active) and 298 nM (active); in assay [6], 78.5 µM (active) and inactive; in assay [8], 35.1 µM (active) and 39.9 µM (active) and 21.9 µM (active); in assay [10] it was 89.4 µM (active) and inactive. The Potency in [11] is 7 µM (active) and 6.33 µM (active) and 3.09 µM (active); in [12], 9.89 µM (active) and 6.33 µM (active) and 2.19 µM (active); in assay [16] it was 3.94 µM (active) and 4.48 µM (active) and 2.75 µM (active); in assay [15], 43 µM (active) and 49 µM (active); in assay [13], 39.4 µM (active). Further, the Potency entry in assay [4], in [5], in assay [18], in [7] and in assay [9] was “inactive” each time. Also, the max activation in assay [17] was -13.9% (inactive).
